The first experiment addresses MAGEA2B. The experiment in a line: pooled miR-30 sensor sort-seq; sequence = guide strand. To be noted: shRNA.
In turn, AAATGTGAGGTTCTCCACCGAT displayed a sensor-assay potency score (higher = more potent) of -0.397.

TCTTCCTACTGATTGCTGCTTG showed a sensor-assay potency score (higher = more potent) of -0.703.

Regarding TTGCATGAGCAGCTTCCTGGGA, the sensor-assay potency score (higher = more potent) is -0.244.

The sequence ATTTCTGAGGACACTCTCCAGC displayed a sensor-assay potency score (higher = more potent) of -1.24.

In turn, TTGATGGTAGTCGAGAAGCTGG registered a sensor-assay potency score (higher = more potent) of -0.963.

TCTTGCATGAGCAGCTTCCTGG gave a sensor-assay potency score (higher = more potent) of -1.1.

As for TAGTGTATGGTGCAGGACTTTC, the sensor-assay potency score (higher = more potent) was -1.11.

TCTGAGGACACTCTCCAGCATT: the sensor-assay potency score (higher = more potent) was -1.1.

ACCAACTCAACCATCTTCCTAC yielded a sensor-assay potency score (higher = more potent) of -1.03.

For a further experiment, the target named is MAGEA8. The description is as above. To be noted: shRNA.
The sequence TTTATGTCTTTATCTCATGTAT came in with a sensor-assay potency score (higher = more potent) of -0.397.

Regarding TAATCCTCTGCTCTTGTAGTGT, the sensor-assay potency score (higher = more potent) was -0.188.

The sequence TTCTTTATGTCTTTATCTCATG gave a sensor-assay potency score (higher = more potent) of -1.14.

ATCAATGCCAAAGATCACCTGC: the sensor-assay potency score (higher = more potent) was 0.274.

As to TAGAGGAGGAGGATGCAGCCTT, the sensor-assay potency score (higher = more potent) was -0.332.

The sequence TTTCTCATCAAGTGCTTCCCGG displayed a sensor-assay potency score (higher = more potent) of -0.5.

Regarding TTCTCATCAAGTGCTTCCCGGA, the sensor-assay potency score (higher = more potent) was -0.615.

TTTGATGACACTCTCAAGCATT came in with a sensor-assay potency score (higher = more potent) of -0.926.

As to TAGCGCACAGGATCACTGCCGG, the sensor-assay potency score (higher = more potent) was -0.803.

The sequence TTCCTCAGCCTTGTAGCGCTGA registered a sensor-assay potency score (higher = more potent) of 0.23.

TGTGGGAATCTGCACATCCATA displayed a sensor-assay potency score (higher = more potent) of -1.63.

The values are drawn from the OligoGym collection.
Also: reference of the scale not given here.
